697 NFkB inh = lowers PMA/ionomycin-induced NF-kB signal in 697 B cells; inhibition, % at 4 µM; 697 B-cell NF-kB luciferase reporter, 16 h; 330,000 compounds, 0.33% hits; in the data active = inhibition above about 35%
CFTR F508del cor = CFTR F508del correction in bronchial cells | CFBE cells, YFP halide quenching; stimulated with forskolin plus potentiator P3; % fluorescence drop versus neutral controls | activity (quench increase), % at 7.58 µM | 350,000 compounds, 0.36% hits;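 active = mean added fluorescence quench of at least 8% versus neutral control, with both replicates also reaching 8%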;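 note: cells transiently co-express mutant CFTR-F508del with the halide-sensitive YFP; corrector assay measuring rescue of mutant channel to the surface after 24 h compound exposure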
HIF activator = HIF pathway transcriptional activation. activation, % at 7.5 µM (by protocol). 300,000 compounds, 0.32% hits. U2OS HRE-luciferase reporter, luminescence; normalized: DMSO 0%, desferrioxamine 100%;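 active = mean activation of at least 10% of the iron chelator positive control signal, with at least half of replicates also reaching 10%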
Jurkat NFkB inh = inhibitors of the PMA/ionomycin-induced NF-kB reporter in Jurkat cells. PMA/ionomycin-induced NF-kB luciferase reporter, luminescence. inhibition, % at 4 µM. 330,000 compounds, 0.53% hits; in the data active = inhibition above about 50%
697 NFkB conf = lowers PMA/ionomycin-induced NF-kB signal in 697 B cells; shares compounds with 697 NFkB inh; inhibition, % at 4 µM; 697 B-cell NF-kB luciferase, 16 h; 2,000 compounds, 35% hits; AID 449746; in the data active = inhibition mostly above about 28%, no sharp cut-off; inactive = mostly below about 22%
Starred values were filed as active, the others as inactive; i = inactive; / = not tested or not shown. In the library only some 0.93% were active in any assay of this set; here they are far more common.

SMILES	697 NFkB inh	CFTR F508del cor	HIF activator	Jurkat NFkB inh	697 NFkB conf
c1ccc(OCc2nc3ccccc3s2)cc1	-169	/	1	-148	/
Cc1ccc(S(=O)(=O)N(C)C[C@H]2Oc3ccc(NC(=O)Nc4cccc5ccccc45)cc3C(=O)N([C@H](C)CO)C[C@@H]2C)cc1	/	1	/	/	/
Cc1nc2cc(-c3ccccc3)nn2c(C)c1CCC(=O)NC(C)c1ccc2c(c1)OCCO2 (stereo not drawn)	35*	3	-2	2	23
COc1ccc(-c2cc(-c3ccccc3)c(C#N)c(S(C)=O)n2)cc1 (stereo not drawn)	37*	/	-5	1	12
O=C(CN1C(=O)c2ccccc2S1(=O)=O)c1ccccc1Cl	54*	0	-4	23	37*
CCOC(=O)Oc1c(OC)cc(C(=O)O[C@@H]2C[C@@H]3CN4CCc5c([nH]c6cc(OC)ccc56)[C@H]4C[C@@H]3[C@H](C(=O)OC)[C@H]2OC)cc1OC	37*	-2	/	11	26
COc1ccccc1N(/N=C1\Sc2ccccc2C1=O)C(C)=O	-391	-2	-3	-98	-331
CCn1c2ccccc2c2cc(NC(=O)COc3ccc(OC)cc3)ccc21	6	/	0	-6	/
O=C(Nc1ccccc1)N1C[C@@H]2[C@H](c3ccccc31)[C@@H](CO)N2C(=O)c1cccnc1	/	-1	/	/	/
COc1cc(-c2[nH]nc3c2C(c2ccoc2)C(C#N)=C(N)O3)cc(OC)c1OC (stereo not drawn)	9	/	/	3	/
O=Nc1c(-c2c(O)[nH]c3cc(Br)ccc23)[nH]c2ccccc12	-321	-2	1	39	-349
COc1ccc(-c2ccc(F)cc2)cc1[C@H]1[C@H]2C=CC[C@@H](C)[C@@H]2C(=O)N1Cc1ccccc1	40*	1	-1	0	46*
COC(=O)CSc1nnc(-c2sc3ccccc3c2Cl)o1	40*	/	-14	-1	43*
CNC[C@H]1OCCCC[C@H](C)Oc2ccc(NC(=O)NC3CCCCC3)cc2C(=O)N([C@H](C)CO)C[C@H]1C	/	0	/	/	/
O=C(CC1CC1)N[C@H]1C[C@@H]2O[C@H](CO)CC[C@@H]2O[C@@H]1CCc1ccc(C#Cc2ccccc2)cc1	/	0	/	/	/
O=c1c(C=NCCCO)c(-c2ccccc2)[nH]n1-c1nc2ccccc2s1	37*	0	-5	28	41*
CCC(c1nnc(SCC(=O)NC2CCCCC2)n1Cc1ccccc1)N(C)C (stereo not drawn)	39*	2	0	4	2
O=C(CCl)N1CCN(S(=O)(=O)c2ccc3c(c2)CCC3)CC1	38*	-5	/	4	38*
COC(=O)c1ccccc1NC(=O)Nc1cc(C)ccn1	-11	3	0	-3	/
COc1ccc2nc(-c3ccc(F)cc3)sc2c1	-311	0	-2	-127	-404
O=C(O)c1ccc(N=Nc2c(O)[nH]c3cc(Cl)ccc23)cc1	-332	3	2	-91	-314
O=C(Nc1ccccc1)c1ccc(-c2ccc(Br)cc2)o1	-18	/	2	-51	/
COc1cc(-c2noc(C)c2/C=C/c2ccc(C(=O)O)cc2)cc(OC)c1OC	37*	-5	1	-20	26
COc1ccc(-c2cc3cc4c(cc3cn2)OCO4)cc1	-279	-2	/	-4	-352
Cc1csc(SCC(=O)c2cc(C)n(Cc3cccs3)c2C)n1	-346	/	-4	-51	-161
SMILES	697 NFkB inh	CFTR F508del cor	HIF activator	Jurkat NFkB inh	697 NFkB conf
COc1ccc(/C=N/NC(=O)c2ccn[nH]2)cc1COc1ccc([N+](=O)[O-])c(C)c1	7	/	1	44	/
CC1CCc2c(sc3nc(C(C)(C)C)nc(N4CCN(C(=O)CCl)CC4)c23)C1 (stereo not drawn)	40*	-6	0	23	27*
COc1cc(-c2cc(-c3nnco3)c3ccccc3n2)cc(OC)c1OC	41*	1	0	0	9
O=C(NC[C@@H]1CC[C@@H]2[C@@H](CN2S(=O)(=O)c2ccccc2[N+](=O)[O-])O1)C1CCOCC1	/	2	/	/	/
N#Cc1ccccc1N/C=C/C(=O)c1ccc(Cl)cc1	-296	1	2	-143	-177
Cn1c(/C=N/NC(=O)c2ccccc2Br)nc2ccccc21	16	/	0	5	/
O=C(C[C@H]1C[C@@H]2c3cc(NC(=O)C4CCOCC4)ccc3O[C@@H]2[C@@H](CO)O1)NCc1cccc(F)c1	/	1	/	/	/
C[C@@H]1CCCCO[C@@H](CN(C)C(=O)C2CCCCC2)[C@H](C)CN([C@@H](C)CO)C(=O)c2cc(NS(C)(=O)=O)ccc2O1	/	1	/	/	/
CO[C@H]1CN(C)C(=O)c2ccc(NC(=O)NC(C)C)cc2OC[C@H](C)N(Cc2cncnc2)C[C@H]1C	/	0	/	/	/
COc1ccccc1NC(=O)c1ccccc1C(=O)Nc1ccccc1OC	4	-1	-1	4	/
O=C(CN1CCOCC1)N1CC(=O)N2[C@H](C1)[C@H](c1ccc(-c3cccc(F)c3)cc1)[C@@H]2CO	/	1	/	/	/
C[C@@H]1CCCCO[C@@H](CN(C)C(=O)NC2CCCCC2)[C@H](C)CN([C@@H](C)CO)C(=O)c2cc(NS(=O)(=O)c3cccs3)ccc2O1	/	2	/	/	/
CO[C@@H]1CN(C)C(=O)c2ccc(NC(=O)c3cnccn3)cc2OC[C@@H](C)NC[C@H]1C	/	-2	/	/	/
COc1cc(Br)c(C(=O)c2nccc3cc(OC)c(OC)cc23)cc1OC	39*	1	0	15	30*
Cc1nc2cc(-c3cccc(F)c3)nn2c(C)c1CCC(=O)NC(C)CCc1ccco1 (stereo not drawn)	42*	/	-2	24	37*
CCO[C@@H]1OC(C(=O)Nc2ccccc2)=C[C@H](c2cn(C(C)=O)c3ccccc23)[C@H]1CCCO	/	1	/	/	/
O=C(CNC(=O)c1ccccc1Br)N/N=C/c1ccccc1O	9	-1	3	17	/
COc1ccc(Cn2c(C3CC3)nc3ccc(NC(C)=O)cc3c2=O)cc1	-254	/	7	-131	-199
O=C(Nc1cccc(Oc2ccc3c(c2)C(=O)NC3=O)c1)c1cccs1	39*	/	0	17	14*
Cc1cc(C)c2nc(NC(=O)c3ccco3)sc2c1	-298	-1	-2	-135	-406
CCCCCCn1c(-c2ccco2)nc2oc3cc(OC)ccc3c(=O)c2c1=O	42*	/	0	7	35*
CC(C)(C)c1ccc(S(=O)(=O)NCC(=O)Nc2ccc(-c3nc4ccccc4s3)cc2)cc1	-157	/	2	-31	/
COc1cc(/C=N\NC(=O)c2ccc(Cn3nc([N+](=O)[O-])c(Cl)c3C)o2)ccc1O	10	/	0	-4	/
CN=c1scc(C)n1/N=C/c1cc(Br)c(O)c(Br)c1	1	-3	-1	-8	/
O=C(NCc1cccc(F)c1)[C@H]1[C@H](CO)[C@H]2Cn3c(cccc3=O)[C@@H]1N2C(=O)c1cnccn1	/	0	/	/	/
